Reference: PubChem BioAssay (NCATS)
Results filed as inconclusive are left out. Active and inactive are the calls of the source. Calls follow the shape of the dose curve; as a rule, active = well fitted curve in the direction sought with a large enough effect; inconclusive = small, poorly fitted or top-dose-only effect, or another doubt; inactive = no such curve, though single readings can be large; an effect the other way counts as inactive or inconclusive.

Columns and labels:
[1] = target: phosphoglycerate mutase (Leishmania major) (UniProt Q4Q090); experiment: qHTS Validation Assay to Find Inhibitors of Phosphoglycerate Mutase (AID 504548); conditions: Potency: inhibition qHTS; also: potency is read from the fitted curve at half-maximal effect
Outline: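 Lm PGAM 1.25nM final; 100 mM TEA pH 7.6, 5 mM MgCl2, 0.01% Tween-20; 45 min RT; Kinase-GloPlus, 10 min; end-point luminescence. Enzyme-free wells as negative controls.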

[2] = Inducers of the Endoplasmic Reticulum Stress Response (ERSR) in human glioma: Validation (AID 504836)
Outline: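 Stably transfected U87-MG glioma cells carrying a GRP78-based luciferase sensor; 16 h compound incubation. Luminescence end-point read 10 min after Bright-Glo addition at room temperature.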

[3] = target: Ubiquitin carboxyl-terminal hydrolase 1 (Homo sapiens) (UniProt O94782); experiment: Inhibitors of USP1/UAF1: Pilot qHTS (AID 504865); also: nearly all actives have a fitted effect of over 35% in size; also: potency is read from the fitted curve at half-maximal effect
Outline: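 In 50mM HEPES pH 7.8 containing 0.5mM EDTA, 1mM TCEP, 0.1 mg/ml BSA and 0.01% Tween-20, 1nM USP1/UAF1 is exposed to compound for 15 min, then Ub-Rho (150nM final) is added and fluorescence is read over time.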

[4] = qHTS for Inhibitors of ATXN expression: Validation of Cytotoxic Assay (AID 588349); also: potency is read from the fitted curve at half-maximal effect
Outline: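 Cytotoxicity counter-screen: ATP-based luminescent viability (CellTiter Glo) after 72 hr exposure of HEK293 cells to a compound titration at 37 degrees C.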

[5] = qHTS for Inhibitors of ATXN expression: Validation (AID 588378); also: nearly all actives have a fitted effect of over 75% in size; also: potency is read from the fitted curve at half-maximal effect
Outline: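 Compounds were pinned onto attached HEK293 cells carrying an ATXN2-firefly luciferase construct and incubated 24 hrs at 37 degrees C. Each well then received a fluorescent viability reagent followed by luciferase substrate for end-point luminescence.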

[6] = target: DNA dC->dU-editing enzyme APOBEC-3G (Homo sapiens) (UniProt Q9HC16); experiment: qHTS for inhibitors of Vif-A3G interactions: Validation (AID 588379)
Outline: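 Yellow fluorescence (Ex 488, Em 500-530) of Vif-coexpressing HeLa A3G-eYFP cells, scanned by Acumen cytometer, reports blocked A3G degradation. Cells plated at 700/well overnight at 37 deg C before compound addition, then a further overnight compound incubation at 37 deg C.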

Measured: Potency

DNA dC->dU-editing enzyme APOBEC-3G (Homo sapiens), sequence (Q9HC16 whole entry, looked up): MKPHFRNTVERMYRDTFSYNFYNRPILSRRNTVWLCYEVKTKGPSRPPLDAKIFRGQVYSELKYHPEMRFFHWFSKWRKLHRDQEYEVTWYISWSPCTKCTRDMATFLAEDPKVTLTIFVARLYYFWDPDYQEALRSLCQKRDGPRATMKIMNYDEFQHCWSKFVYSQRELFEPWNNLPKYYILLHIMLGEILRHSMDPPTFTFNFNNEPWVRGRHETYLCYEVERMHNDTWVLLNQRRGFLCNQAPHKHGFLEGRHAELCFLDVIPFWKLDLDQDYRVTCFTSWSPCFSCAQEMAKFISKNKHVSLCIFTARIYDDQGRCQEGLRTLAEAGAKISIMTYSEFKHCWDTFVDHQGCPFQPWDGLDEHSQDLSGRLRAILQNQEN
Ubiquitin carboxyl-terminal hydrolase 1 (Homo sapiens), sequence (O94782 whole entry, looked up): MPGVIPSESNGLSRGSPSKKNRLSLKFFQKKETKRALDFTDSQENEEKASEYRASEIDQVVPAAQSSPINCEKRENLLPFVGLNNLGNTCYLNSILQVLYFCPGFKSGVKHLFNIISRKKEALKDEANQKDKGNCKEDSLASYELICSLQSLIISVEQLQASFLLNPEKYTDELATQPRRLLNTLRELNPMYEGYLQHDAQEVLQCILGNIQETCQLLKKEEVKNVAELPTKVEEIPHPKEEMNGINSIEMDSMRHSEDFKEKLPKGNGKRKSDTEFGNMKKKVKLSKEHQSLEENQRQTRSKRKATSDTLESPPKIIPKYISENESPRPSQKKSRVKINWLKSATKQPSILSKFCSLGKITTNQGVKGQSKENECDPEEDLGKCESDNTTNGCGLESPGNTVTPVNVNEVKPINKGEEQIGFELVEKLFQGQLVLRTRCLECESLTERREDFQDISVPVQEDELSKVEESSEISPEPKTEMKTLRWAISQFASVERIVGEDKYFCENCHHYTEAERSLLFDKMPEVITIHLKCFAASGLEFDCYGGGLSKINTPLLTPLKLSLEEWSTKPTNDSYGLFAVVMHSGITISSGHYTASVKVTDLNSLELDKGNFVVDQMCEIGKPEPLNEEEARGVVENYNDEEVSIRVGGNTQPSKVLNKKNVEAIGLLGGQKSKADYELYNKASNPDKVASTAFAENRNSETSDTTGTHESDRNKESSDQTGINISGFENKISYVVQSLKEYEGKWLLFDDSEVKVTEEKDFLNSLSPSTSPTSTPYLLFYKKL
phosphoglycerate mutase (Leishmania major), sequence (Q4Q090 1-553): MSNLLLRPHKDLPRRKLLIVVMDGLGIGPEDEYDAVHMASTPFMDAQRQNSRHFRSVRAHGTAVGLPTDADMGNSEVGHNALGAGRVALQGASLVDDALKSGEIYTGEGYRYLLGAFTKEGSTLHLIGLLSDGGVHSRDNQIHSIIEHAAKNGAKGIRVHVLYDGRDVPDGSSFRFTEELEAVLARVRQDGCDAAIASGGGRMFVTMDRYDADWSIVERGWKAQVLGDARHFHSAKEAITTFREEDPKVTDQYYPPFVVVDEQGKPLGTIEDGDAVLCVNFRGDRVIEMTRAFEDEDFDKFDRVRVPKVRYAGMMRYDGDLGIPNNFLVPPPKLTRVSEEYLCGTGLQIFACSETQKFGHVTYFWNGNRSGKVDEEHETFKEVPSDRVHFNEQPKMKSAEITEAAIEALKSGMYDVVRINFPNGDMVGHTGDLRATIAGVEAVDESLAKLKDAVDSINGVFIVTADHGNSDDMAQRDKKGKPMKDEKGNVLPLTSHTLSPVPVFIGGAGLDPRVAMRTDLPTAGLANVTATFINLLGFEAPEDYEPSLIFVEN

C=CCN1CC[C@]23c4c5ccc(O)c4O[C@@H]2/C(=N/N=C2\CC[C@@]4(O)C6Cc7ccc(O)c8c7[C@@]4(CCN6CC=C)[C@@H]2O8)CC[C@@]3(O)C1C5
inactive: [1] | [2] | [3]

NC(=O)c1ccc(OCC(O)CN2CC=C(c3ccc(F)cc3)CC2)cc1 (centres undefined)
inactive: [1] | [2] | [3] | [4] | [5]

CCCN1CCC[C@@H](c2cccc(O)c2)C1
inactive: [1] | [2] | [3] | [4]

CC(C)(C)c1cc(C=C(C#N)C#N)cc(C(C)(C)C)c1O
inactive: [1] | [2]

CC(C)(C)c1o[nH]c(=O)c1CC(N)C(=O)O (centres undefined)
inactive: [1] | [2] | [3] | [4]

COc1ccc2c(c1O)-c1cccc3c1[C@@H](C2)N(C)CC3
inactive: [1] | [2] | [3]

NC(CCCCCP(=O)(O)O)C(=O)O (centres undefined)
inactive: [1] | [2] | [3] | [4] | [5]

C[N+]1(C)CCN(c2ccccc2)CC1
inactive: [1] | [2] | [3]

C=CCN(C1=NCCN1)c1c(Cl)cccc1Cl
inactive: [1] | [2] | [3] | [4] | [5]

Nc1ccc(CCN2CCN(c3cccc(C(F)(F)F)c3)CC2)cc1
inactive: [1] | [2] | [3] | [4]

C[N+](C)(C)CCOC(=O)CBr
inactive: [1] | [2] | [3] | [4]

C=CCN1CCC23c4c5ccc(O)c4O[C@H]2C(=O)CC[C@@]3(O)C1C5 (some centres undefined)
inactive: [1] | [2] | [3] | [4] | [5]

Clc1ccc(N2CC3CCC(C2)N3)nn1
inactive: [1] | [2] | [3] | [4] | [5]

CC(C)(O)[C@@H]1C2OC(=O)[C@@H]1[C@]1(O)C[C@H]3O[C@]34C(=O)O[C@H]2[C@]14C (tested in a mixture with another compound)
inactive: [1] | [2] | [3] | [4] | [5]

O=S1(=O)N(CCN2CC=C(c3c[nH]c4cc(F)ccc34)CC2)c2cccc3c2N1CCC3
inactive: [1] | [2] | [3]

CO[C@H]1CC=C2CCN3CCC4=C(CC(=O)OC4)[C@]23C1
inactive: [1] | [2] | [3] | [4]

CN(N=O)c1ccc(O)c(O)c1
inactive: [1] | [2] | [4] | [5]
active: [3] 22.4 µM

C#CCN[C@H](C)Cc1ccccc1
inactive: [1] | [2] | [3] | [4] | [5]

CN1CC[C@@]2(C)c3cc(OC(=O)Nc4ccccc4)ccc3N(C)[C@@H]12
inactive: [1] | [2]

C[C@H](N)Cc1cccc(C(F)(F)F)c1
inactive: [1] | [2] | [3] | [4] | [5]

NCC(CP(=O)(O)O)c1ccc(Cl)cc1 (centres undefined)
inactive: [1] | [2] | [3] | [4]

c1ccc2cc(CC3=NCCN3)ccc2c1
inactive: [1] | [2] | [3] | [4]

Oc1ccc2c3c1O[C@H]1c4oc5ccccc5c4C[C@@]4(O)C(C2)N(CC2CC2)CCC314 (some centres undefined)
inactive: [1]

CCCN(CCC)[C@H]1CCc2c(F)ccc(O)c2C1
inactive: [1] | [2] | [3] | [4] | [5]

O=[N+]([O-])c1ccc2nc(N3CCNCC3)ccc2c1
inactive: [1] | [2] | [3]

C=CCN1C[C@@H](C)N([C@H](c2ccc(C(=O)N(CC)CC)cc2)c2cccc(OC)c2)C[C@@H]1C
inactive: [1] | [2] | [3] | [4]

NC(=O)c1cc(N2CC2)c([N+](=O)[O-])cc1[N+](=O)[O-]
inactive: [1] | [2] | [3] | [4]

C[N+]1(C)CCc2cc3c(cc2[C@H]1[C@@H]1OC(=O)c2c1ccc1c2OCO1)OCO3
inactive: [1] | [2] | [3] | [4] | [5]

C[N+]1(C)CCOC(O)(c2ccc(-c3ccc(C4(O)C[N+](C)(C)CCO4)cc3)cc2)C1 (centres undefined)
inactive: [1] | [2] | [3] | [4] | [5]

NCCCP(=O)(O)O
inactive: [1] | [2] | [3] | [4] | [5]

CC12NC(Cc3ccccc31)c1ccccc12 (centres undefined)
inactive: [1] | [2] | [3] | [4] | [5]

N#CCCN
inactive: [1] | [2] | [3] | [4] | [5]

O=c1c2ccccc2[se]n1-c1ccccc1
active: [1] 7.57 µM
inactive: [2] | [3]

COc1ccc2c(c1)c(CCN1CCOCC1)c(C)n2C(=O)c1cccc(Cl)c1Cl
inactive: [1] | [2]

COC(=O)N1CCN(C(=O)Cc2ccc(Cl)c(Cl)c2)C(CN2CCCC2)C1 (centres undefined)
inactive: [1] | [2] | [3]

C=CCN1CC[C@]23c4c5ccc(O)c4O[C@H]2/C(=N/NC(=O)c2ccccc2)CC[C@@]3(O)[C@H]1C5
inactive: [1] | [2] | [3] | [4]

C[N+]1(C)C2CCC1CC(OC(=O)c1c[nH]c3ccccc13)C2 (centres undefined)
inactive: [1] | [2] | [3] | [4]

CC(N)c1cccc(Cl)c1Cl (centres undefined)
inactive: [1] | [2] | [3] | [4] | [5]

N=C(N)c1ccc(CS(=O)(=O)F)cc1
inactive: [1] | [2] | [3] | [4] | [5]

O=C1CC[C@@]2(O)C3Cc4ccc(O)c5c4C2(CCN3CC2CC2)[C@H]1O5 (some centres undefined)
inactive: [1] | [3] | [4] | [5]

COc1ccc2c(c1)[C@@]13CCCC[C@H]1[C@@H](C2)NCC3
inactive: [1] | [2] | [4]

CN1CCC(c2c[nH]c3ccc(O)cc23)CC1
inactive: [1] | [2] | [3] | [4] | [6]

CCCN(CCC)C1Cc2cc(OC)c(OC)cc2C1
inactive: [1] | [2] | [3] | [4] | [6]

CCCCCCCCCCCCCC(=O)O[C@@H]1[C@@H](C)[C@@]2(O)[C@@H](C=C(CO)C[C@@]3(O)C(=O)C(C)=C[C@@H]23)C2C(C)(C)[C@@]21OC(C)=O (some centres undefined)
inactive: [1] | [2] | [4] | [5]

CCCN(CCC)CCc1c[nH]c2ccc(C(N)=O)cc12
inactive: [1] | [2] | [3] | [5]

c1ccc2c(N3CCNCC3)cccc2c1
inactive: [1] | [3] | [4]

OCc1cnc[nH]1
inactive: [1] | [3] | [4] | [5]

NC(N)=Nc1ccc2[nH]c3c(c2c1)C[C@@]1(O)[C@H]2Cc4ccc(O)c5c4[C@@]1(CCN2CC1CC1)[C@H]3O5
active: [3] 79.4 µM
inactive: [1]

CCS(=O)(=O)Nc1cccc(C(=C2CCCCC2)c2cnc[nH]2)c1
inactive: [1] | [3] | [4] | [5]

NCCc1c[nH]c2ccc(C(N)=O)cc12
inactive: [1] | [2] | [3] | [4] | [6]

NC(Cc1cc(O)c(O)cc1O)C(=O)O (centres undefined)
active: [3] 14.1 µM
inactive: [1]

CCCN1CC[C@@H]2c3cc(O)ccc3CC[C@@H]21
inactive: [1] | [3] | [4] | [5]

C[N+](C)(C)CC#CCN1CCCC1=O
inactive: [1] | [3] | [4] | [6]

N[C@@H](Cn1ccc(=O)[nH]c1=O)C(=O)O
inactive: [1] | [3] | [4] | [5]

C[C@]12Cc3cn4c(nc3C=C1CCC1C2CC[C@@]2(C)[C@H]1CC[C@@]2(O)C#N)nc1ccccc14 (some centres undefined)
inactive: [1] | [3] | [4] | [5]

Ic1ccccc1CNC1C2CCN(CC2)C1C(c1ccccc1)c1ccccc1 (centres undefined)
inactive: [1] | [3]
active: [4] 25.1 µM

CCCn1c(C)c(C(=O)c2ccc3ccccc3c2)c2ccccc21
inactive: [1] | [2] | [5]

NC(Cc1ccc(N(CCCl)CCCl)cc1)C(=O)O (centres undefined)
inactive: [1] | [3] | [4]

Cc1c2ccncc2c(C)c2c1[nH]c1ccccc12
inactive: [1] | [2] | [4]

CN1CC[C@@]2(C)c3cc(O)ccc3N(C)C12 (some centres undefined)
inactive: [1] | [2]
active: [4] 28.2 µM

CCCN(CCC)CCc1ccc(O)c(O)c1
inactive: [1] | [3] | [4]

CC(N)Cc1c[nH]c2ccc(O)cc12 (centres undefined)
inactive: [1] | [2] | [3] | [4] | [5]

CCCN(CCC)[C@@H]1CCc2cccc(O)c2C1
inactive: [1] | [2] | [3] | [4] | [5] | [6]

O=[N+]([O-])/C=C/c1ccc2c(c1)OCO2
inactive: [1] | [2] | [3]
active: [5] 10 µM

CC(N)Cc1c[nH]c2ccc(OCc3cccs3)cc12 (centres undefined)
active: [5] 28.2 µM
inactive: [1] | [2] | [3]

N[C@@]1(C(=O)O)CC[C@@H](C(=O)O)C1
inactive: [1] | [3] | [4] | [5]

CC(C)[C@@]1(NC(=O)[C@@H]2C[C@@H]3c4cccc5[nH]cc(c45)C[C@H]3N(C)C2)O[C@@]2(O)[C@@H]3CCCN3C(=O)[C@H](Cc3ccccc3)N2C1=O
inactive: [1] | [2] | [3] | [4] | [6]

C[C@@H]1O[C@@H](O[C@H]2C[C@@H](O)[C@]3(CO)[C@@H]4C(CC[C@]3(O)C2)[C@@]2(O)CC[C@H]([C@@H]3COC(=O)C3)[C@@]2(C)C[C@H]4O)[C@H](O)[C@H](O)[C@H]1O (some centres undefined)
active: [5] 1.78 µM
inactive: [1] | [3]

Cc1o[nH]c(=O)c1CC(N)C(=O)O (centres undefined)
inactive: [1] | [3] | [4] | [5]

NC(=O)CI
inactive: [1] | [3] | [4] | [5]

N[C@@H](Cn1oc(=O)[nH]c1=O)C(=O)O
inactive: [1] | [2] | [3] | [4] | [5] | [6]

CCN1C[C@@]2(COC)C3[C@@H](OC)C4[C@@H]1C3([C@@H]1C[C@]3(O)[C@H](OC(=O)c5ccccc5)[C@@H]1[C@]4(OC(C)=O)[C@@H](O)[C@@H]3OC)[C@H](OC)C[C@H]2O
inactive: [1] | [3] | [4] | [5]

CC1(C(=O)O)C2CCC(O2)C1(C)C(=O)O (centres undefined)
inactive: [1] | [2] | [3]
active: [5] 7.94 µM
